Results filed as inconclusive are left out. Activity calls are given as the source filed them. Unless noted, calls come from the whole dose curve.
What was measured:
[1] = G protein-coupled receptor (GPCR) small molecule agonists, calcium flux assay: HEK293 wild type cell line counter screen (AID 1920065)
In short: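 Calcium-sensitive dye, loaded 1 h at 37 C into cells cultured 18 h, reports compound-evoked calcium release as fluorescence (Ex/Em 480/540), measured over 3 min. Agonist mode; 15-point titrations, triplicate.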

[2] = p53 small molecule agonists, cell-based qHTS assay with human liver microsomes: qHTS cell viability counter screen (AID 1963579); note: nearly all actives have a fitted effect of over 45% in size; note: potency is the fitted concentration of half-maximal effect
In short: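 Seed p53RE-bla cells at 4,000 per well; incubate 5 h at 37 C; add compound, human liver microsomes and NADPH; incubate 16 h at 37 C; add CellTiter-Glo; after 30 min at room temperature, read luminescence.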

[3] = p53 small molecule agonists, cell-based qHTS assay with rat liver microsomes: qHTS cell viability counter screen (AID 1963580); note: nearly all actives have a fitted effect of over 45% in size
In short: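 HCT-116 p53RE-bla, 4,000 cells/well, 5 h pre-incubation; cpd + rat liver microsomes 0.5 mg/mL + NADPH 0.5 mg/mL (final); 16 h, 37 C; CellTiter-Glo, 30 min RT; luminescence.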

[4] = p53 small molecule agonists, cell-based qHTS assay: qHTS cell viability counter screen (AID 1963581); note: nearly all actives have a fitted effect of over 45% in size
In short: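 Following 5 h attachment, HCT-116 p53RE-bla cells took up compound for 16 h at 37 C; the reporter was read with B/G FRET substrate (2 h RT), and viability then via CellTiter-Glo ATP luminescence.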

[5] = biological target: Gonadotropin-releasing hormone receptor (Homo sapiens) (UniProt P30968); assay: Human gonadotropin-releasing hormone receptor (GnRHR) small molecule agonists, calcium flux assay in GnRHR-HEK293 cells (AID 1920063); note: nearly all actives have a fitted effect of over 35% in size; note: potency is the fitted concentration of half-maximal effect
In short: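 We seeded human GnRHR-expressing HEK293 cells for 18 hours, loaded them with calcium dye for an hour at 37 C, added test compounds, and recorded fluorescence intensity kinetically for three minutes.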

[6] = p53 small molecule agonists, cell-based qHTS assay with human liver microsomes (AID 1963577); note: potency is the fitted concentration of half-maximal effect
In short: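 Cells carrying a p53-responsive bla reporter were rested 5 h (37 C, 5% CO2) before compound transfer. Human liver microsomes plus NADPH, 0.5 mg/mL final apiece, supplied metabolism during the 16 h 37 C exposure.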

[7] = biological target: 5-hydroxytryptamine receptor 2A (Homo sapiens) (UniProt P28223); assay: 5-hydroxytryptamine receptor 2A (HTR2A) small molecule agonists, cell-based qHTS assay (AID 1963587); note: nearly all actives have a fitted effect of over 30% in size; note: potency is the fitted concentration of half-maximal effect
In short: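 Kinetic calcium-flux fluorescence (2 min, 1 sec intervals) after compound addition in agonist mode. HTR2A-CHO cells were cultured 18 h, then dye-loaded 1 h at 37 C.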

[8] = biological target: Muscarinic acetylcholine receptor M1 (Homo sapiens) (UniProt P11229); assay: Cholinergic receptor muscarinic 1 (CHRM1) small molecule antagonists, cell-based qHTS assay (AID 1963588); note: nearly all actives have a fitted effect of over 40% in size
In short: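 CHRM1-CHO calcium-flux assay, antagonist mode. Cells were seeded 18 h, dye-loaded 1 h at 37 C and given compound for 5 min at RT, then acetylcholine was added at 50nM. FDSS fluorescence was read 3 min; 15 concentrations, three runs.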

[9] = biological target: Beta-2 adrenergic receptor (Homo sapiens) (UniProt P07550); assay: Adrenergic beta2 receptor (ADRB2) small molecule antagonists, cell-based qHTS assay (AID 1963592); note: series mostly up to about 92 µM; nearly all actives have a fitted effect of over 50% in size
In short: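 Cells (CHO, stable ADRB2 overexpression) incubated 18-20hr at 37C; compounds added from DMSO; agonist mix (1nM isoproterenol, 100uM IBMX, 25uM Ro-20-1724) added; 0.5hr RT; d2-cAMP and anti-cAMP-cryptate added; 1hr RT; 665/615 nm read.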

[10] = biological target: Beta-2 adrenergic receptor (Homo sapiens) (UniProt P07550); assay: Adrenergic beta2 receptor (ADRB2) small molecule agonists, cell-based qHTS assay (AID 1963593);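 note: CHO cells stably overexpressing human ADRB2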
In short: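 CHO cells stably over-expressing ADRB2 were plated overnight at 37C, then dosed with compounds plus a stimulation mix containing 100uM IBMX and 25uM Ro-20-1724 for 0.5hr at room temperature. cAMP was measured by HTRF competition, 1hr.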

[11] = biological target: D(2) dopamine receptor (Homo sapiens) (UniProt P14416); assay: Dopamine D2 receptor (DRD2) small molecule antagonists, cell-based qHTS assay (AID 1963595; active = well fitted inhibition curve with a large enough effect in the signal ratio in the repeat runs, with a control signal flat; the % refers to the signal ratio)
In short: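 Cells were plated and grown for 24 h at 37 °C. Ro20-1724 (0.1 mM final) went in first, then compound for 10 min. NKH477 (200 nM) with quinpirole (12 nM) followed for 30 min at RT, then HTRF detection reagents for 1 h.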

[12] = biological target: KiSS-1 receptor (Homo sapiens) (UniProt Q969F8); assay: Human kisspeptin (KISS1R) small molecule agonists, calcium flux assay in KISS1R-HEK293 cells (AID 1920064; active = well fitted activation curve with a large enough effect in the repeat runs)
In short: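 Kinetic calcium assay, 1 s sampling over 3 min at Ex/Em 480/540, in HEK293 cells engineered with human KISS1R; compounds delivered in DMSO after 1 h dye loading.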

[13] = p53 small molecule agonists, cell-based qHTS assay with rat liver microsomes (AID 1963578)
In short: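 Fluorescence from a beta-lactamase reporter under a p53 response element was measured after cells had been incubated 16 h at 37 C with test compound and rat liver microsomes plus NADPH (0.5 mg/mL final each).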

[14] = p53 small molecule agonists, cell-based qHTS assay (AID 1963582; active = well fitted activation curve with a large enough effect in the signal ratio in the repeat runs, not every such curve was filed as active; the % refers to the signal ratio; note: potency is the fitted concentration of half-maximal effect)
In short: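 In this cell-based concentration-response screen, a p53 response element drives beta-lactamase; cells received DMSO-borne compounds after 5 h culture and were incubated a further 16 h before FRET substrate development.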

[15] = biological target: D(2) dopamine receptor (Homo sapiens) (UniProt P14416); assay: Dopamine D2 receptor (DRD2) small molecule agonists, cell-based qHTS assay (AID 1963594); note: nearly all actives have a fitted effect of over 35% in size
In short: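 cAMP accumulation in DRD2-HEK293 cells measured by HTRF after 1 h detection; compounds added 10 min before NKH477 (200nM […]) forskolin-analogue stimulation, 30 min at room temperature, with Ro20-1724 present at 0.1 mM final.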

[16] = biological target: 5-hydroxytryptamine receptor 2A (Homo sapiens) (UniProt P28223); assay: 5-hydroxytryptamine receptor 2A (HTR2A) small molecule antagonists, cell-based qHTS assay (AID 1963586); note: nearly all actives have a fitted effect of over 45% in size; note: potency is the fitted concentration of half-maximal effect
In short: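 Antagonist-mode intracellular calcium assay: DOI (4 nM) added after 5 min compound pre-incubation at room temperature to dye-loaded HTR2A-CHO cells. Fluorescence followed for 3 min, sampled every second.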

[17] = biological target: Muscarinic acetylcholine receptor M1 (Homo sapiens) (UniProt P11229); assay: Cholinergic receptor muscarinic 1 (CHRM1) small molecule agonists, cell-based qHTS assay (AID 1963589); note: nearly all actives have a fitted effect of over 35% in size
In short: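 Measures agonist-induced intracellular calcium rise. Stable human CHRM1 CHO line, 1 h dye load at 37 C, compounds from DMSO, kinetic fluorescence read.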

[18] = cAMP Responsive Elements (CRE) small molecule antagonists, cell-based qHTS assay (AID 1963591; active = well fitted inhibition curve with a large enough effect in the signal ratio in the repeat runs, not every such curve was filed as active; the % refers to the signal ratio)
In short: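 HEK293T cells carrying a CRE-driven beta-lactamase reporter receive compound and NKH477 (0.25 uM final) for 3 h. Fluorescence from LiveBLAzer B/G FRET substrate is read after 2 h at room temperature.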

[19] = cAMP Responsive Elements (CRE) small molecule agonists, cell-based qHTS assay (AID 1963590)
In short: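 A CRE-responsive beta-lactamase reporter in HEK 293T cells was used. Treatment ran 3 h at 37 C; detection used LiveBLAzer B/G FRET substrate for 2 h at room temperature.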
% is set by controls: 0 for no effect and ±100 for the full control effect.

Chain of Muscarinic acetylcholine receptor M1 (Homo sapiens) (P11229 whole entry, looked up): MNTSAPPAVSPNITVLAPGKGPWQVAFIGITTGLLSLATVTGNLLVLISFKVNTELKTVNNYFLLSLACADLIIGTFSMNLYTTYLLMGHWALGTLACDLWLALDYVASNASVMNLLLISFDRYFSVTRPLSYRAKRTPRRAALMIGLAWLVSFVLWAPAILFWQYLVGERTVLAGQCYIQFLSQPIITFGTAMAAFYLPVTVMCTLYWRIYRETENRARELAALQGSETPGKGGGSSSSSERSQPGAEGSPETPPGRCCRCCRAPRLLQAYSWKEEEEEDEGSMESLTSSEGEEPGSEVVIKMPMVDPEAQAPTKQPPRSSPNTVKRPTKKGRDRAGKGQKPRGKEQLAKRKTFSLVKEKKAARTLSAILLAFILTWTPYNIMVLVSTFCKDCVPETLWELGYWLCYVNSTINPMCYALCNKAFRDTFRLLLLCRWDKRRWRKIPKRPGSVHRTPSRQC
Chain of 5-hydroxytryptamine receptor 2A (Homo sapiens) (P28223 whole entry, looked up): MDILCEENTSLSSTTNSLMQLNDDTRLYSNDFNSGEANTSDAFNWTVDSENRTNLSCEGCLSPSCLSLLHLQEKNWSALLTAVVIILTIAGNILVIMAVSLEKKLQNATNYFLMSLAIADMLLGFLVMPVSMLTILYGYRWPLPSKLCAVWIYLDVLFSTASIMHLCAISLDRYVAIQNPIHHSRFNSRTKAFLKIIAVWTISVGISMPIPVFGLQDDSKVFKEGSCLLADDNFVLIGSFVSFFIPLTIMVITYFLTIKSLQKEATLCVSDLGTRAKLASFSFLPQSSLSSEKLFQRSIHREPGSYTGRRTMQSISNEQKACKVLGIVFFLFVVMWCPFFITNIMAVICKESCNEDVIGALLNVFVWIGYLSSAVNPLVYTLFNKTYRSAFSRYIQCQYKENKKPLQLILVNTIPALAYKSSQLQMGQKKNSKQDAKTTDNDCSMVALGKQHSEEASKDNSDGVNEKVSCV
Chain of D(2) dopamine receptor (Homo sapiens) (P14416 whole entry, looked up): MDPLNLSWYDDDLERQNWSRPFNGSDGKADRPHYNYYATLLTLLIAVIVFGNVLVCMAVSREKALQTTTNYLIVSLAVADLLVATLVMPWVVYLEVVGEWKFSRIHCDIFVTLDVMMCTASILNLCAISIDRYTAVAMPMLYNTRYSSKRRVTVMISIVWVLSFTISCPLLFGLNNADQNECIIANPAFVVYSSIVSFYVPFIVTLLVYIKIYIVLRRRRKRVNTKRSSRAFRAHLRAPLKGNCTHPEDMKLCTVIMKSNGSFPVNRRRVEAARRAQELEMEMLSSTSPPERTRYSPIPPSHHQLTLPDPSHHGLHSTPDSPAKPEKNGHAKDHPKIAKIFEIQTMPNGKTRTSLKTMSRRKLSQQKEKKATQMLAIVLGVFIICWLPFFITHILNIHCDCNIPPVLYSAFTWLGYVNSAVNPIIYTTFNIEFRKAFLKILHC
Chain of KiSS-1 receptor (Homo sapiens) (Q969F8 whole entry, looked up): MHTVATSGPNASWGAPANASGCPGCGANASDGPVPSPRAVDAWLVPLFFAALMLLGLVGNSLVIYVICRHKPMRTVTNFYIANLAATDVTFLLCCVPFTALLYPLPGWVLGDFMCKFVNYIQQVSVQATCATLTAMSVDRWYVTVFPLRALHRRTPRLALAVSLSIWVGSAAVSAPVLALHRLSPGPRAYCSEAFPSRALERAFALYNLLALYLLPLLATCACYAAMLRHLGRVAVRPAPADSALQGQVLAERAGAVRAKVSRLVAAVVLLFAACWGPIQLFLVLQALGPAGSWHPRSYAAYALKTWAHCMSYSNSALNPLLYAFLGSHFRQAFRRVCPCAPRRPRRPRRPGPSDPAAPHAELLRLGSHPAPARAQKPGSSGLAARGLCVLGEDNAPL
Chain of Beta-2 adrenergic receptor (Homo sapiens) (P07550 whole entry, looked up): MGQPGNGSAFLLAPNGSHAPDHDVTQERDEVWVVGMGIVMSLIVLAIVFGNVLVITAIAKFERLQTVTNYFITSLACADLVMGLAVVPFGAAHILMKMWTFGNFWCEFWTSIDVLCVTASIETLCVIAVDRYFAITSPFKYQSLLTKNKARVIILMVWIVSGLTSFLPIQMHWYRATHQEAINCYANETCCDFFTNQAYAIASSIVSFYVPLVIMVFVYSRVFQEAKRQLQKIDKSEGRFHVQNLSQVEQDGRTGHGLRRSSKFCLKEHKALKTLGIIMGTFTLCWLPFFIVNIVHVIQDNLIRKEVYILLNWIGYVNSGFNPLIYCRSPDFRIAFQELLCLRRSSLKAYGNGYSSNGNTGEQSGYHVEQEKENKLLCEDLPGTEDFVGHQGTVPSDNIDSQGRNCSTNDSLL
Chain of Gonadotropin-releasing hormone receptor (Homo sapiens) (P30968 whole entry, looked up): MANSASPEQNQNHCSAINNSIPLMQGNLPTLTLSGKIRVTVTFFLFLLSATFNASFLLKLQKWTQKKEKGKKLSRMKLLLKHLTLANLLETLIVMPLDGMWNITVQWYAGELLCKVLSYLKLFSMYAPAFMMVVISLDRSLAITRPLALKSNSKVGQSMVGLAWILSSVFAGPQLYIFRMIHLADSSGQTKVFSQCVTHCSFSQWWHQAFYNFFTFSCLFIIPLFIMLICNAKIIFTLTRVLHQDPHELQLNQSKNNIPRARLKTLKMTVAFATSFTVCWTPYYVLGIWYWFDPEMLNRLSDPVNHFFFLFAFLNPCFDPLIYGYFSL

O=[N+]([O-])c1cc([N+](=O)[O-])c2ccc(S(=O)(=O)O)cc2c1O
inactive: Potency [1] | Potency [2] | Potency [3] | Potency [4]

Nc1ccc2c(c1)CN1C(=O)c3ccccc3C1=N2
active: Potency [5] 6.57 µM | Potency [7] 10.4 µM
inactive: activation [6] 5.53% [at 13.5 µM] | activity change, negative = cytotoxicity [2] -28.3% [at 13.5 µM] | activity change, negative = cytotoxicity [3] -20.3% [at 13.5 µM] | activity, negative = inhibition [8] 0.434% [at 12.6 µM] | activity change, negative = inhibition [9] -18.2% [at 19 µM] | activation [10] 25.8% [at 19 µM] | activity change, negative = inhibition [11] -0.331% [at 18.9 µM]

COc1cc([C@@H]2c3cc4c(cc3[C@@H](O[C@@H]3O[C@@H]5CO[C@@H](C)O[C@H]5[C@H](O)[C@H]3O)[C@H]3COC(=O)[C@H]23)OCO4)cc(OC)c1O
inactive: Potency [12] | Potency [1] | Potency [6] | Potency [13] | Potency [2] | Potency [3] | Potency [4] | Potency [9] | Potency [10] | Potency [15] | Potency [11]
active: Potency [14] 1.14 µM

CC(=O)N(C)C
inactive: Potency [16] | Potency [7] | Potency [8] | Potency [17] | Potency [9] | Potency [15]

CC[C@@H]([C@H](C)O)n1ncn(-c2ccc(N3CCN(c4ccc(OC[C@@H]5CO[C@@](Cn6cncn6)(c6ccc(F)cc6F)C5)cc4)CC3)cc2)c1=O
inactive: Potency [5] | Potency [1] | Potency [6] | Potency [13] | Potency [2] | Potency [3] | Potency [4] | Potency [16] | Potency [7] | Potency [8] | Potency [17] | Potency [9] | Potency [10] | Potency [15] | Potency [11]

COc1ccc2ccccc2c1
active: Potency [16] 33.4 µM
inactive: Potency [7] | Potency [8] | Potency [17] | Potency [9] | Potency [10] | Potency [15] | Potency [11]

CC/C=C\C/C=C\C/C=C\CCCCCCCC(=O)OC
inactive: Potency [12] | Potency [1] | Potency [6] | Potency [13] | Potency [16] | Potency [8] | Potency [17] | Potency [18] | Potency [10] | Potency [15]

NCCCC(O)(P(=O)(O)O)P(=O)(O)O
inactive: Potency [12] | Potency [1] | Potency [4] | Potency [14] | Potency [19] | Potency [9] | Potency [10] | Potency [15] | Potency [11]

c1ccc2sc(SN(C3CCCCC3)C3CCCCC3)nc2c1
inactive: Potency [5] | Potency [1] | Potency [2] | Potency [3] | Potency [4] | Potency [16] | Potency [7] | Potency [8] | Potency [19] | Potency [9] | Potency [10] | Potency [15] | Potency [11]

O=C(O)c1c(Cl)ccc(Cl)c1Cl
inactive: Potency [12] | Potency [1] | Potency [2] | Potency [3] | Potency [4] | Potency [16] | Potency [7] | Potency [8] | Potency [17] | Potency [19] | Potency [18] | Potency [9] | Potency [10] | Potency [15] | Potency [11]

CC1=C(C(=O)O)N2C(=O)[C@@H](NC(=O)[C@H](N)c3ccc(O)cc3)[C@H]2SC1
inactive: Potency [5] | Potency [1] | Potency [6] | Potency [13] | Potency [2] | Potency [3] | Potency [4] | Potency [14] | Potency [16] | Potency [7] | Potency [8] | Potency [17] | Potency [19] | Potency [18] | Potency [9] | Potency [15] | Potency [11]

CN1CCC(N(Cc2cccs2)c2ccccc2)CC1
inactive: Potency [5] | Potency [2] | Potency [4] | Potency [7] | Potency [8] | Potency [17] | Potency [19] | Potency [18] | Potency [9]
active: Potency [16] 0.365 µM

CC(=O)[O][Al]
inactive: Potency [5] | Potency [1] | Potency [6] | Potency [13] | Potency [2] | Potency [3] | Potency [4] | Potency [16] | Potency [7] | Potency [8] | Potency [19] | Potency [9] | Potency [10] | Potency [15] | Potency [11]

O=C(CCCN1CCC(O)(c2ccc(Cl)cc2)CC1)c1ccc(F)cc1
inactive: Potency [5] | Potency [1] | Potency [19] | Potency [18] | Potency [9] | Potency [10]

CC(C)(C)c1csc(-c2cc3cc(OCc4ccccc4CC(=O)O)ccc3o2)n1
active: Potency [2] 45.8 µM
inactive: Potency [12] | Potency [1] | Potency [6] | Potency [13] | Potency [16] | Potency [15] | Potency [11]

CN(C/C=C/C#CC(C)(C)C)Cc1cccc2ccccc12
inactive: Potency [5] | Potency [1] | Potency [6] | Potency [2] | Potency [3] | Potency [9] | Potency [10] | Potency [15]

COc1ccc2cc([C@H](C)C(=O)O)ccc2c1
inactive: Potency [12] | Potency [1] | Potency [4] | Potency [14] | Potency [18] | Potency [9] | Potency [15] | Potency [11]

S=P(N1CC1)(N1CC1)N1CC1
inactive: Potency [1] | Potency [2] | Potency [4] | Potency [14] | Potency [16] | Potency [8] | Potency [15]
active: Potency [6] 34.1 µM

CC(C)(C)c1ccc(C(O)CCCN2CCC(C(O)(c3ccccc3)c3ccccc3)CC2)cc1 (configuration not stated)
inactive: Potency [12] | Potency [1] | Potency [18] | Potency [9] | Potency [15] | Potency [11]

CCN(CC)CCCC(C)Nc1c2ccc(Cl)cc2nc2ccc(OC)cc12 (configuration not stated)
inactive: Potency [12] | Potency [1] | Potency [2] | Potency [4]
active: Potency [14] 19.9 µM
